Hit rate of the full screen: of about 2,300 compounds, about 1,400 (61%) were called active. About 29% were inconclusive and are not listed. So high a share suggests a set chosen from earlier hits. Some of the results follow. A number with no mark means an inactive call. Calls come from the whole dose curve; as a rule, active = well fitted inhibition curve with a large enough effect; inconclusive = small, poorly fitted or top-dose-only effect, or effect the other way; inactive = no such curve, though single readings can be large or run the other way.
Test: Confirmation screen for delayed death inhibitors of the malarial parasite plastid, 96 hour incubation; note: nearly all actives have a fitted effect of over 60% in size
Conditions: P. falciparum luciferase growth in erythrocytes; series mostly up to 28.7 µM; activity change, negative = inhibition: at the top concentration
Method in brief: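 Two-generation (96 h, 37 C) exposure of P. falciparum carrying an integrated firefly luciferase reporter in erythrocytes, 0.1% parasitemia and 2% hematocrit final, Albumax-supplemented RPMI. Luminescence decrease measures growth inhibition.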
% is set by controls: 0 for no effect and ±100 for the full control effect; potency is the fitted concentration of half-maximal effect.

Structure (SMILES) | Potency | activity change, negative = inhibition [%]
CCCCn1c(=O)[nH]c(=O)c2c1nc(Cn1ncc(Cl)c(Cl)c1=O)n2CCC | 10 µM (active) | –
Cc1onc(-c2c(Cl)cccc2Cl)c1C(=O)N=C(N)N1CC(C)OC(C)C1 (stereo not given) | 7.08 µM (active) | –
CN1CCN(C(=O)CCN2C(=O)/C(=C/c3cccc(Br)c3)SC2=S)CC1 | 3.98 µM (active) | –
COc1ccc2c(c1)c(C(=O)N/N=C/c1ccc(OC)c(OC)c1)c(C)n2C | 8.91 µM (active) | –
CC(SC#N)C(=O)C12CC3CC(CC(C3)C1)C2 (stereo not given) | 12.6 µM (active) | –
CCC[C@H]1C[C@H](C(=O)N[C@@H]([C@H]2O[C@@H](SC)[C@@H](O)[C@@H](O)[C@@H]2O)[C@H](C)Cl)N(C)C1 | 0.199 µM (active) | –
CCN(CC)CCOC(=O)c1ccc(NC(=O)C(C)NC(=O)C23CC4CC(CC(C4)C2)C3)cc1 (stereo not given) | 12.6 µM (active) | –
CCN(CC)CCn1c2c(c(SCC(=O)Nc3nc4ccccc4s3)nc1=O)CCCC2 | 2 µM (active) | –
OC(c1cc(C(F)(F)F)nc2c(Cl)cc(Cl)cc12)C1CCCCN1 (stereo not given) | 0.0224 µM (active) | –
COC(=O)c1c(NC(=O)c2cccc(N3C(=O)CCC3=O)c2)sc2c1CCN(C(C)=O)C2 | 11.2 µM (active) | –
COC(=O)[C@H](Cc1ccccc1)N(C)S(=O)(=O)c1cccc(S(=O)(=O)N(C)[C@@H](Cc2ccccc2)C(=O)OC)c1 | 14.1 µM (active) | –
COc1ccc(Nc2cc(Cl)ccc2C(=O)O)cn1 | – | -63.4
COc1ccc(/C=C2\CC/C(=C\c3ccc(OC)c(OC)c3)C2=O)cc1OC | 14.1 µM (active) | –
CSc1ccccc1OCc1cc(C(=O)NCCn2ccnc2C)no1 | – | -21
C#Cc1ccc(CN2CCN(CCCc3ccccc3)C(CCO)C2)cc1 (stereo not given) | 7.08 µM (active) | –
N=C1S/C(=C\c2ccco2)C(=O)N1c1nccs1 | 12.6 µM (active) | –
CC(C)N1C/C(=C/c2ccsc2)C(=O)/C(=C/c2ccsc2)C1 | 5.62 µM (active) | –
Cc1ccc(NC(=O)CN2C(=O)S/C(=C\c3ccccn3)C2=O)cc1C | – | -6.39
O=C(NC(Cc1ccccc1)c1nc2ccccc2[nH]1)C1CC(=O)N(c2ccc3c(c2)OCCO3)C1 (stereo not given) | 14.1 µM (active) | –
CCN(CCN1CCCC1)C(=O)c1cc(COc2ccccc2SC)on1 | 12.6 µM (active) | –
CCN1CCN(Cc2c(O)ccc3c2O/C(=C\C=C\c2ccccc2)C3=O)CC1 | 4.47 µM (active) | –
O=C(COc1ccc(Br)cc1)Nc1cc(S(=O)(=O)N2CCCCC2)ccc1N1CCCCC1 | 3.98 µM (active) | –

Structure (SMILES) | Potency | activity change, negative = inhibition [%]
Cc1ccc(/C=C/c2ccc(N(C)C)cc2)[n+](C)c1 | 0.501 µM (active) | –
N#Cc1cc(C(=O)c2cc(Cl)ccc2O)cn(-c2ccccc2)c1=O | 12.6 µM (active) | –
Nc1ccccc1SSc1ccccc1N | 7.94 µM (active) | –
COc1cccc(/C=N/NC(=O)c2nc(-c3ccccc3)cc(-c3ccccc3)n2)c1O | 7.94 µM (active) | –
CCOC(=O)CC(Nc1nc(N2CCOCC2)nc(N2CCOCC2)n1)c1ccccc1Cl (stereo not given) | 3.98 µM (active) | –
CC[C@H]1OC(=O)[C@H](C)[C@@H](O[C@H]2C[C@@](C)(OC)[C@@H](O)[C@H](C)O2)C(C)[C@@H](O[C@@H]2O[C@H](C)C[C@H](N(C)C)[C@@H]2O)[C@](C)(OC)C[C@@H](C)C(=O)[C@H](C)[C@@H](O)[C@]1(C)O (stereo not given in full) | 2.82 µM (active) | –
CCOc1ccc(NC(=O)CC2C(=O)N(c3ccccc3)C(=O)N2CCOC)cc1 (stereo not given) | – | -4.39
Cc1cc(C(=O)N(C)CC2CCCN(CCc3ccc(F)cc3)C2)c(C)o1 (stereo not given) | 14.1 µM (active) | –
C=C1C(=O)[C@@]23[C@H](O)C[C@@H]4C(C)(C)CC[C@H](O)[C@]4(C)[C@@H]2C[C@H](O)[C@@H]1[C@H]3O | 14.1 µM (active) | –
Cc1cc(C(=O)N2CCCC(N3CCN(c4cccc(C(F)(F)F)c4)CC3)C2)c(C)o1 (stereo not given) | 10 µM (active) | –
Cc1ccc(-c2nc(-c3cccnc3)sc2CC(=O)Nc2ccc(C)c(Cl)c2)cc1 | 4.47 µM (active) | –
CCOc1ccc(CNC(=O)c2cc3oc4ccccc4c3n2C)cc1 | – | 12.8
O=S1(=O)C=C(Sc2nc3cc(Cl)ccc3o2)c2ccccc21 | 4.47 µM (active) | –
Cc1ccc(NC(=O)CSc2nc3ccccc3c(=O)n2CCCN2CCCCC2)cc1Cl | 6.31 µM (active) | –
CCC(=O)NC(=S)Nc1ccc(NC(=O)c2ccc(C)c([N+](=O)[O-])c2)cc1 | 10 µM (active) | –
O=C(NCCCn1ccnc1)C(=O)NCC1OCCN1S(=O)(=O)c1ccc(F)cc1 (stereo not given) | – | -11.4
COc1ccc(OC)c(NC(=O)c2ccccc2N(C)S(=O)(=O)c2ccc(C)cc2)c1 | 15.8 µM (active) | –
O=C(Nc1ccc(F)cc1F)c1ccc2c(c1)[nH]c(=O)n2Cc1ccc(F)cc1 | 14.1 µM (active) | –
CCCCN1/C(=C/c2cccc[n+]2C)Sc2cc(NC(C)=O)ccc21 | 1.58 µM (active) | –
CCOC(=O)c1c(C)c(-c2ccccc2)n(CC(=O)NCCCN(CC)CC)c1C | 11.2 µM (active) | –
Brc1ccc(/C=N/Nc2ncnc3c2cnn3Cc2ccccc2)cc1 | 3.55 µM (active) | –
Cc1cccc(Cn2nc(C(C)(C)C)cc2C(=O)Nc2ccc(F)cc2)c1 | 3.55 µM (active) | –

Structure (SMILES) | Potency | activity change, negative = inhibition [%]
COC(=O)[C@@H]1C[C@]2(OC(=O)c3ccccc3)C=CC(=O)C[C@@H]2N1C(=O)OCc1ccccc1 | 12.6 µM (active) | –
CCCNC(=O)COC(=O)c1ccccc1C(=O)c1ccc(Cl)c([N+](=O)[O-])c1 | 10 µM (active) | –
Nc1c(C(=O)CSc2nc3ccccc3o2)c(=O)[nH]c(=O)n1C1CC1 | 12.6 µM (active) | –
CC(C)C[C@@H](NC(=O)[C@H](Cc1ccccc1)NC(=O)c1cnccn1)B(O)O | 0.178 µM (active) | –
COc1ccc(N(CC(=O)N/N=C/c2cccnc2)S(=O)(=O)c2ccccc2)c(OC)c1 | 6.31 µM (active) | –
CC(=O)/C(C#N)=C1\NC(=O)C(Cc2ccc(C)c(Cl)c2)S1 (stereo not given) | 12.6 µM (active) | –
Cc1cc(C(C)(C)C)cc(C)c1CCNC(=O)c1ccc[n+]([O-])c1 | 12.6 µM (active) | –
Cn1cc([N+](=O)[O-])c(C(=O)Nc2ccn(C34CC5CC(CC(C5)C3)C4)n2)n1 | – | -6.68
Cc1ccc2cc3cc(C(=O)NCCCN4CCCC4=O)oc3nc2c1 | 1 µM (active) | –
CCc1nn(CCCC(=O)NCc2ccccc2C)c(=O)c2cc3occc3n12 | 7.08 µM (active) | –
CCc1ccc(-c2cc(C)no2)cc1S(=O)(=O)NCc1ccco1 | 12.6 µM (active) | –
O=c1cc(CSc2ccc(Cl)cc2)nc(-c2ccccn2)[nH]1 | 3.16 µM (active) | –
Cn1nnnc1Sc1ncnc2scc(-c3cccc(F)c3)c12 | 6.31 µM (active) | –
O=C(Nc1ccc(N2CCN(C(=O)c3cccs3)CC2)cc1)c1ccc([N+](=O)[O-])o1 | 2.24 µM (active) | –
O=C(N[C@@H](Cc1ccccc1)C(=O)CCl)OCc1ccccc1 | – | -4.29
CCOc1ccc(CCNC(=O)CCCn2nc(C)c3c(C)n(-c4ccccc4)nc3c2=O)cc1 | 11.2 µM (active) | –
Cc1cc(OCC(=O)N[C@@H](CSCc2ccccc2)C(=O)O)c2c(C)c(C)c(=O)oc2c1 | 14.1 µM (active) | –
CCCc1ccc(C(=O)NC(=O)c2ccccc2O)cc1 | 0.562 µM (active) | –
O=C(c1ccc(Cl)cc1)C(Cn1cncn1)C(Sc1ccccc1)c1ccccc1 (stereo not given) | 12.6 µM (active) | –
CCCC1O[C@@H]2CC3C4CCC5=CC(=O)C=C[C@]5(C)C4C(OC(C)=O)C[C@]3(C)[C@]2(C(=O)COC(C)=O)O1 (stereo not given in full) | 1.41 µM (active) | –
COc1ccccc1NC(=O)Cc1nnc(SCC(=O)NC2CCCCC2)n1C | – | -14.6
CCOc1ccccc1OCCC(=O)N1CCN(S(=O)(=O)c2ccccc2[N+](=O)[O-])CC1 | 11.2 µM (active) | –

Structure (SMILES) | Potency | activity change, negative = inhibition [%]
COC(=O)[C@]1(CC(C)C)N[C@H](c2ccc(-c3ccc(F)cc3)c(OC)c2)[C@@H]2C(=O)N(C)C(=O)[C@@H]21 | 2 µM (active) | –
CCOc1ccccc1NC(=O)/C(C#N)=C/c1cccnc1 | 12.6 µM (active) | –
N#Cc1cc(S(=O)(=O)c2ccccc2)c(N)[nH]c1=O | – | -5.71
Cc1cc(C)c(NC(=O)c2cccc3c2C(=O)N(C2CCCCC2)C3)c(C)c1 | 7.94 µM (active) | –
CCN(CC)CCNC(=O)c1ccc(NC(=O)c2ccccc2-c2ccc(C(F)(F)F)cc2)cc1 | 11.2 µM (active) | –
Cc1ccc(-c2csc(SCC(=O)c3c(N)n(C4CC4)c(=O)[nH]c3=O)n2)cc1 | – | -17.4
O=[N+]([O-])c1ccc(C[n+]2cccc3c4ccccc4ccc32)cc1 | 0.126 µM (active) | –
CCc1noc(C)c1C(=O)NC1CC(C)(C)Cc2c1cnn2-c1ccccc1 (stereo not given) | 12.6 µM (active) | –
CCCC(=O)N1CCN(c2ccc(NC(=O)c3ccc([N+](=O)[O-])o3)cc2)CC1 | 6.31 µM (active) | –
COc1ccc(N2CCN(C3CCCN(Cc4ccc(F)cc4)C3)CC2)cc1 (stereo not given) | 14.1 µM (active) | –
O=C(Nc1nnc(SCc2ccc(F)cc2)s1)c1ccccn1 | 2.82 µM (active) | –
NNc1nc(-c2ccccc2Cl)c2cc(Br)ccc2n1 | 11.2 µM (active) | –
CCc1nnc(NC(=O)CSc2nc3cccnc3n2C2CCCCC2)s1 | – | -93.7
O=C(CN1C2=NCCCN2c2ccccc21)c1ccc2c(c1)OCO2 | 7.08 µM (active) | –
CCCCCCn1c(=O)[nH]c2nc3cc(N)ccc3nc2c1=O | 14.1 µM (active) | –
CCC1OC(=O)C[C@@H](O)[C@H](C)[C@@H](OC2OC(C)CC(N(C)C)C2O)[C@@H](CC=O)C[C@@H](C)C(=O)/C=C/[C@]2(C)OC2C1C (stereo not given in full) | 1.78 µM (active) | –
CCOC(=O)c1c[nH]c2cc(OCC(C)C)c(OCC(C)C)cc2c1=O | 0.178 µM (active) | –
Cc1cccc(N/N=C(\C(N)=O)C2=NC(C)(C)Cc3ccccc32)c1 | 3.98 µM (active) | –
CC(=O)N1CCc2cc(S(=O)(=O)NCCC(=O)N3CCN(c4ccccn4)CC3)ccc21 | 7.94 µM (active) | –
